Only some compounds are listed: those with a hit (about 1.5% of all), similar ones and a draw of the others.
Dyrk1A ADPGlo: blocks rat Dyrk1A kinase activity; ADP-Glo luminescence, NFATc1 peptide; inhibition, % at 12.5 µM; hit rate 0.43% among 310,000; AID 504441; in the data active = inhibition above about 50%;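 note: plate controls were vehicle with enzyme for no effect and no enzyme for full effect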
PP5 primary: PP5 (human) phosphatase inhibition; P53041; purified PP5c, OMFP substrate fluorescence; inhibition, % at 6.7 µM; hit rate 0.18% among 320,000;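 active = inhibition above the campaign's mean inhibition across all tested compounds plus 3 SD, cut at about 9.5% in these data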;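 note: 0% = DMSO only and 100% = 100 µM cantharidin control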
Target sequence (P53041 whole entry, looked up): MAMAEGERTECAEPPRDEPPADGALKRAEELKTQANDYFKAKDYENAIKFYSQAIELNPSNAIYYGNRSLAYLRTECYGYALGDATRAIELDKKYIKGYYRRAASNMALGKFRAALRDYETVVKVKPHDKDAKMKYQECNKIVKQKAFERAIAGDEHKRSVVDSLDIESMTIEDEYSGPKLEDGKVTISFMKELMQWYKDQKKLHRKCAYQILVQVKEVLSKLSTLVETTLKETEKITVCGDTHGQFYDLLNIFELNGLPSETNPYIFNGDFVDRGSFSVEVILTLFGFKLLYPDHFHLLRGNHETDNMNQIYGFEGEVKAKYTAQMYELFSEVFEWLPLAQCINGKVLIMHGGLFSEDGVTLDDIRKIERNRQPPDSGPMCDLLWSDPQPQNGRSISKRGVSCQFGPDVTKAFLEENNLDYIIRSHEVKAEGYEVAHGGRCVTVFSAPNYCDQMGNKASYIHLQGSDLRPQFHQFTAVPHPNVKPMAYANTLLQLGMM
HIF act: HIF pathway transcriptional activation. hit rate 0.32% among 300,000. activation, % at 7.5 µM (by protocol). U2OS HRE-luciferase reporter, luminescence; normalized: DMSO 0%, desferrioxamine 100%;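 active = mean activation of at least 10% of the iron chelator positive control signal, with at least half of replicates also reaching 10%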
PP1 counter: PP1-alpha (human) inhibition in PP5 counter-screen; P62136; inhibition, % at 6.7 µM; AID 2235; hit rate 0.9% among 320,000; purified PP1alpha, OMFP fluorescence;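 active = inhibition above the mean inhibition of all tested compounds plus 3 SD, computed separately for each screening campaign, cut at about 15% in these data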
STK33 inh: inhibitors of human STK33 kinase; inhibition, % at 10 µM; hit rate 0.073% among 320,000; purified STK33, MBP phosphorylation, ADP-Glo luminescence;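 active = inhibition at or above 25%, using the most active replicate where run in duplicate; inactive = inhibition below 25%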
PP1 confirm: confirmation of human PP1 phosphatase inhibitors. purified PP1alpha, OMFP substrate fluorescence. shares compounds with PP1 counter. hit rate 52% among 1,900. AID 2358. inhibition, % at 6.7 µM;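 active = mean PP1 inhibition above a set limit taken from the earlier primary screen, cut at about 15% in these data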
PP5 counter: PP5 phosphatase inhibition, counter-screen for PP1 inhibitors; shares compounds with PP1 counter; purified PP5c, OMFP fluorescence; inhibition, % at 6.7 µM; hit rate 4% among 1,900;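 active = mean PP5 inhibition over triplicate wells above about 9.5% taken from the earlier PP1 screen, limit read from the data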
ADP-Glo artifact: interferes with ADP-Glo luciferase readout without Dyrk1A | AC50, µM (top dose mostly 12 µM), without a hit: top-dose activity change, negative = inhibition | ADP-Glo luciferase artifact assay, no Dyrk1A, luminescence | shares compounds with Dyrk1A ADPGlo | AID 588348 | 1,300 tested, under 10 active;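 active = fitted half-maximal dose AC50 no more than ten times the top valid tested dose, with luminescence dropping as dose rises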
Starred values were filed as active, the others as inactive; . = not tested or not shown.

SMILES	Dyrk1A ADPGlo	PP5 primary	HIF act	PP1 counter	STK33 inh	ADP-Glo artifact	others
NC(=S)c1cn(C2OC(CO)C(O)C2O)c2ncnc(N)c12 (centres undefined)	95*	1	-3	-5	67*	7%
N#CC(C#N)=Cc1ccc(N2CCOCC2)cc1	-11	0	0	-3	0	.
COC(=O)C1C2c3ccccc3C(c3ccccc32)C1(C)C(=O)OC (centres undefined)	2	.	.	.	.	.
O=[N+]([O-])c1cccc(O)c1	.	1	.	0	1	.
CC1=NCCc2c1[nH]c1cc(O)ccc21	79*	-5	.	-11	2	10%
COC(=O)C1=C(c2ccc(OC)c(OC)c2)C[C@@H]2CC[C@H]1N2C(=O)NCc1ccco1	1	0	.	-4	-2	.
O=c1[nH]c(=O)n(-c2ccccc2)c(O)c1/C=C1/C(c2ccccc2)=Nc2ccccc21	61*	4	5	1	16	7%
O=[N+]([O-])/C=C/c1c(Cl)cccc1Cl	-1	.	.	.	.	.
COc1ccc2c(c1)[nH]c1c(C)nccc12	11	2	.	-1	5	.
COC(=O)C1=C(c2ccc(F)cc2OCc2ccccc2)C[C@@H]2CC[C@H]1N2C(=O)NC1CC1	55*	1	.	-3	-1	10%
c1cc2c(cc1NC1=NCCO1)CCCC2	-1	.	.	.	.	.
O=P(O)(O)CN1CCNCCN(CP(=O)(O)O)CCNCC1	0	.	.	.	.	.
CCn1nc(/C=C/c2ccccc2)nc2c(=O)n(C)c(=O)nc1-2	50*	.	-3	.	.	4%
O=C(CCN1CC1)OCCOC(=O)CCN1CC1	-6	.	.	.	.	.
C1=NCCc2c1[nH]c1ccccc21	8	0	1	-1	2	.
N#C/C(=C\c1ccc(O)cc1)C(=O)O (tested in a mixture with another compound)	79*	.	.	.	.	8%
CCCCCn1c(=O)c(C(=O)Nc2ncccc2C)c(O)c2ccccc21	4	2	1	25*	-1	.	PP1 confirm=22*;PP5 counter=-3
COc1ccc2c3c([nH]c2c1)C(C)=NCC3	86*	2	0	8	2	9%
COC(=O)C1=C(c2ccc(F)cc2OCc2ccccc2)C[C@@H]2CC[C@H]1N2C(=O)N1CCCC1	5	-1	.	5	0	.
Cc1[nH]nc2ccc(-c3cncc(OC[C@@H](N)Cc4c[nH]c5ccccc45)c3)cc12	92*	.	.	.	.	9%

Source: PubChem BioAssay
